Reference: the supplement of paper PMC10849652
About 7,900 targets were measured; listed, in parts, are those with a hit and a random draw of the rest. About 0.6% of all pairs of compound and target were hits.

What follows are targets tested with c1cn2cc(-c3ccc4cn[nH]c4c3)nc(Nc3ccc(N4CCOCC4)cc3)c2n1 [entospletinib] (assay: log2 fold change, soluble protein after heating vs DMSO (PISA); higher = thermal stabilisation; K562 cells, 10 uM, 30 min; active = over 0.2 and 3.5 SD of the protein, either way, in both replicates (recomputed)).
How it was run: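 K562 cells at 2×10^6 cells/mL were exposed to 10 μM compound for 30 min, then aliquots were heated for 3 min across 48°C-58°C, pooled, and extracted in PBS containing 0.5% NP-40 at 4°C. The supernatant after 21,000xg for 90 min was taken as soluble protein and measured by TMTpro 16plex LC-MS/MS with channel sums equalised. Thermal stability is reported relative to control samples, with values from duplicates. Fold changes are given on a log2 scale.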

Chain of UniProt P37268 (P37268 whole entry, looked up): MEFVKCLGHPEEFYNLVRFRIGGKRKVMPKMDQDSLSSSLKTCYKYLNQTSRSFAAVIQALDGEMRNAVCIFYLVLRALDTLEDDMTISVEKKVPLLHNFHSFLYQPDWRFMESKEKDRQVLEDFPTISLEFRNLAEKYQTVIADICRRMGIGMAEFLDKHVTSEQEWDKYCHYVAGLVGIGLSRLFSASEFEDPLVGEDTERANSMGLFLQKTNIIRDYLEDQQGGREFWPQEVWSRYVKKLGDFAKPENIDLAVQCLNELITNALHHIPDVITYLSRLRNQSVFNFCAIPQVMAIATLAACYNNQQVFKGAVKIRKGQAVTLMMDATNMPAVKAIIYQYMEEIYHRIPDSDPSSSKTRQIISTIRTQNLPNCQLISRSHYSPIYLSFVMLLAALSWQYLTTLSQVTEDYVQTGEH
Chain of UniProt Q9NZC3 (Q9NZC3 whole entry, looked up): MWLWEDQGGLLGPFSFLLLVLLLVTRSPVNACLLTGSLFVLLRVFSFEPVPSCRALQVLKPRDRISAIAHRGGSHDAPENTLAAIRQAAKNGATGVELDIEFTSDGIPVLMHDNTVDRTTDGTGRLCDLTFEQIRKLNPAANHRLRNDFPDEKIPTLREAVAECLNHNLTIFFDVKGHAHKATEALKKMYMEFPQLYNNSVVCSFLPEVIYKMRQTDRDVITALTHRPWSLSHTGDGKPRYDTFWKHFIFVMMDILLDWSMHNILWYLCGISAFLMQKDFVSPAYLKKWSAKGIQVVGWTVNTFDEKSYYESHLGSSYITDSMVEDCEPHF
Chain of UniProt Q53T59 (Q53T59 whole entry, looked up): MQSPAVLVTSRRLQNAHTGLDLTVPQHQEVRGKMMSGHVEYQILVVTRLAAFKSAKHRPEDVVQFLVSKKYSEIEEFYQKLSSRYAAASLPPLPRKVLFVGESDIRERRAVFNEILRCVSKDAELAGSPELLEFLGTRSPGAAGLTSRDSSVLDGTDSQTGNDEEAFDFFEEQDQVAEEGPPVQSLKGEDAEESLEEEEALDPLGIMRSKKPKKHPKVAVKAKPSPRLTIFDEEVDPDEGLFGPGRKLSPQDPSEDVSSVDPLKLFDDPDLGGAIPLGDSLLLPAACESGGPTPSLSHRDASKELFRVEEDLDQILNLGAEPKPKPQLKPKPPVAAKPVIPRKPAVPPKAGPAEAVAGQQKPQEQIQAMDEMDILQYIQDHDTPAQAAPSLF
Chain of UniProt Q8N2G8 (Q8N2G8 whole entry, looked up): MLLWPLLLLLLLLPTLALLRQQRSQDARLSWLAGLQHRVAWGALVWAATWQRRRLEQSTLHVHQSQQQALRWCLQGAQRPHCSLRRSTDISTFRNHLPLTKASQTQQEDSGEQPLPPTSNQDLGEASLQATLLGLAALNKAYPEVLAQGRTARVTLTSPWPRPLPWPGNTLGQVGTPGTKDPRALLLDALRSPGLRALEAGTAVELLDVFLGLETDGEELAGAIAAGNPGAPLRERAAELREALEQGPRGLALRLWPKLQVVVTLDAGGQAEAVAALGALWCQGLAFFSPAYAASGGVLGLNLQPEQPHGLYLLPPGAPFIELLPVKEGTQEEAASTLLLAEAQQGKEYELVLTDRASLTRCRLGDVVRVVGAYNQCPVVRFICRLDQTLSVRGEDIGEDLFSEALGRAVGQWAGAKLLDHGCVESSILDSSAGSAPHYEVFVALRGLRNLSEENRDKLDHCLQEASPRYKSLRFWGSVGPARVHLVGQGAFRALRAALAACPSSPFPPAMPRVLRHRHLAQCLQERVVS
Chain of UniProt Q9H6D7 (Q9H6D7 whole entry, looked up): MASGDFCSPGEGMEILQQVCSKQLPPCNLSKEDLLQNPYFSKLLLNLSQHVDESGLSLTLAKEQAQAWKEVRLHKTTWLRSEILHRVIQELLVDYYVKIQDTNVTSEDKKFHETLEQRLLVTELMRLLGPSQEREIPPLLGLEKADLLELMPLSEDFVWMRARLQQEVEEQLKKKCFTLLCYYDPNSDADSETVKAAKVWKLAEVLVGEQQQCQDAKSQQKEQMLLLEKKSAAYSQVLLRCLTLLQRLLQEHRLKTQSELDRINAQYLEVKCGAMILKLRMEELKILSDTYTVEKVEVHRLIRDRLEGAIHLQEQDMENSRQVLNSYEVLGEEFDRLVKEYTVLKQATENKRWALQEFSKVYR
Chain of UniProt Q9NP66 (Q9NP66 whole entry, looked up): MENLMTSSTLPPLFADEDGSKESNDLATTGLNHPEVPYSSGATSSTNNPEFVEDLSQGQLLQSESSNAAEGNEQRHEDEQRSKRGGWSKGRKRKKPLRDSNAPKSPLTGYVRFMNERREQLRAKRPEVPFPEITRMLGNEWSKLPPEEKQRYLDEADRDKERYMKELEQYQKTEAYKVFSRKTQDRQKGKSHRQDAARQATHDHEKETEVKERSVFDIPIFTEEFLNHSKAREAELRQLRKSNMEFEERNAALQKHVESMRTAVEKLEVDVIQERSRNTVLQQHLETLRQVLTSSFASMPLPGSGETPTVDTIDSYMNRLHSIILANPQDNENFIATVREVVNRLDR
Chain of UniProt O43524 (O43524 whole entry, looked up): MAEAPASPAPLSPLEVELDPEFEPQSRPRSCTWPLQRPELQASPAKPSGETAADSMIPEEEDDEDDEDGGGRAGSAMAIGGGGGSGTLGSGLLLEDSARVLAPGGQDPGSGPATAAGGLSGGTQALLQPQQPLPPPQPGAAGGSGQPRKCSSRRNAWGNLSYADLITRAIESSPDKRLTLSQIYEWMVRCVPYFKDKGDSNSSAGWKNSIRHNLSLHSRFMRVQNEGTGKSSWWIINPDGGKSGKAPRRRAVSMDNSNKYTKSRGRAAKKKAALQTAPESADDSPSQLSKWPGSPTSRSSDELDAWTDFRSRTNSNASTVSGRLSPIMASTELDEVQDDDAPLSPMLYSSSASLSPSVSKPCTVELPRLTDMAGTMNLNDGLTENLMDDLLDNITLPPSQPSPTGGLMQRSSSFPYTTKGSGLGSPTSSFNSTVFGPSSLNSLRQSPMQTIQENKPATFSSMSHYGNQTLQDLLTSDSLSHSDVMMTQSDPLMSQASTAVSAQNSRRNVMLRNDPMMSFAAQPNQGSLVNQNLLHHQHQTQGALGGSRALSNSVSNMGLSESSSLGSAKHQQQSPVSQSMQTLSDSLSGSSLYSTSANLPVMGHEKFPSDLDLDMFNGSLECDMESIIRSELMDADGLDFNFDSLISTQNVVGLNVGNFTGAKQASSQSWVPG
Chain of UniProt Q14956 (Q14956 whole entry, looked up): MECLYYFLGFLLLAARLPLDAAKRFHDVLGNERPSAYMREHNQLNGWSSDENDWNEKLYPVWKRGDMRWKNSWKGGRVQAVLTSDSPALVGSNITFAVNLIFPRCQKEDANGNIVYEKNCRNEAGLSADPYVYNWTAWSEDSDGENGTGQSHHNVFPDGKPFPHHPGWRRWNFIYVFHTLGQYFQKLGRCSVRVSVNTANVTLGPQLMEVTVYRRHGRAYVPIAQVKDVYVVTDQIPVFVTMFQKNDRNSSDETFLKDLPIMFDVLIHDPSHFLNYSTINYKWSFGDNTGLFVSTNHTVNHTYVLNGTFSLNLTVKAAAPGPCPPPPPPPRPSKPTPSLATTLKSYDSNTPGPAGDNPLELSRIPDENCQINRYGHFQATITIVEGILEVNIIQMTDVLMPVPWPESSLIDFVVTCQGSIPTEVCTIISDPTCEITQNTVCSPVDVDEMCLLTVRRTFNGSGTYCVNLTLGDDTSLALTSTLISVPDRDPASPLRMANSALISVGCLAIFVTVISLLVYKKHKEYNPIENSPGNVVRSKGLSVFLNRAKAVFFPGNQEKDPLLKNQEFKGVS
Chain of UniProt Q96LB3 (Q96LB3 whole entry, looked up): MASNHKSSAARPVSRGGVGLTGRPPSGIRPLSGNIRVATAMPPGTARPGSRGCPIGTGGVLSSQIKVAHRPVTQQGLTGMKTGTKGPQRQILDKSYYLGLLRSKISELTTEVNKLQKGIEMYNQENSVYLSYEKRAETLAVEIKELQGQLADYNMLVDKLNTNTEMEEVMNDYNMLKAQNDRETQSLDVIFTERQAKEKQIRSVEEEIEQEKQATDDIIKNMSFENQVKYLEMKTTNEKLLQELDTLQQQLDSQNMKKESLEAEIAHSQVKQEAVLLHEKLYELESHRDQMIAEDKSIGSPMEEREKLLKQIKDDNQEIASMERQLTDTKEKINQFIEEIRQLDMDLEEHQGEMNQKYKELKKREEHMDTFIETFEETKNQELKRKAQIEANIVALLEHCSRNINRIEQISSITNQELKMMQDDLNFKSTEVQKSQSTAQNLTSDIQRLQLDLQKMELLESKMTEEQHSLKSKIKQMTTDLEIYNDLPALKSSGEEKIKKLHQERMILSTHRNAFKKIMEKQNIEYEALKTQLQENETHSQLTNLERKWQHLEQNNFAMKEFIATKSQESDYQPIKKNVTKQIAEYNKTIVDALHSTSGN
Chain of UniProt O60725 (O60725 whole entry, looked up): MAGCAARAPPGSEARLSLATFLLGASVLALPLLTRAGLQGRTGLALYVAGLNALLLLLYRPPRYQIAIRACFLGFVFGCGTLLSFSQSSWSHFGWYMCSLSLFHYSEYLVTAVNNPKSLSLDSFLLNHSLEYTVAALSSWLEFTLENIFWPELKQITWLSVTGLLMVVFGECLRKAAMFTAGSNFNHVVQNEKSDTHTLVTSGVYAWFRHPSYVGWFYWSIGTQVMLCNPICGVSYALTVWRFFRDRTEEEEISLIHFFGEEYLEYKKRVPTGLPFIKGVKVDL
Chain of UniProt P08754 (P08754 whole entry, looked up): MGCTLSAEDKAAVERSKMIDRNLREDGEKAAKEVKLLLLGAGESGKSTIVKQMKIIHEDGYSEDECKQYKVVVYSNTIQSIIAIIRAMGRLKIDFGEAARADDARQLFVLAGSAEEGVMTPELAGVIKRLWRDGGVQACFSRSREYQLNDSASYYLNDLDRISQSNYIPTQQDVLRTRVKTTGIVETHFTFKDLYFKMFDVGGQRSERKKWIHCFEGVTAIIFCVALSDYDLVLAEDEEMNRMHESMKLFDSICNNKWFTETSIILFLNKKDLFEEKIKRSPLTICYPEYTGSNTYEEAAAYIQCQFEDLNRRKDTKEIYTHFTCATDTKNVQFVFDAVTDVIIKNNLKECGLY

log2 fold change, inactive:
FOXO3 (UniProt O43524) -0.107
GNL1 (UniProt P36915) 0.028
ICMT (UniProt O60725) 0.303
HNRNPK isoform 3 (UniProt P61978) 0.003
FDFT1 (UniProt P37268) -0.019
HIST2H3A (UniProt Q71DI3) -0.078
HS1BP3 (UniProt Q53T59) -0.126
HMG20A (UniProt Q9NP66) -0.049
GAK (UniProt O14976) 0.371
GHDC (UniProt Q8N2G8) 0.038
GDE1 (UniProt Q9NZC3) 0
GNAI3 (UniProt P08754) 0.038
GBF1 (UniProt Q92538) -0.005
HAUS4 (UniProt Q9H6D7) 0.147
IFI30 (UniProt P13284) -0.032
IFT74 (UniProt Q96LB3) 0.021
GPNMB (UniProt Q14956) 0
